From PubChem BioAssay AID1851 (National Center for Advancing Translational Sciences (NCATS), 2009) come the findings set out here.

The campaign covered roughly 16,000 compounds. About 5,800 (36%) were called active. Another 23% or so got no clear call; they are omitted. Some of the results follow. Unmarked numbers belong to inactive results. The call rests on the fitted dose curve; in most records, active means well fitted curve in the direction sought with a large enough effect; inconclusive means small, poorly fitted or top-dose-only effect, or effect the other way; inactive means no such curve, though single readings can be large or run the other way.

For orientation: AC50 means the midpoint of the concentration-response curve, whichever way the signal moves.
On the % scale 0 is the no-effect control and ±100 the full control effect.

Cytochrome P450 2C19 (Homo sapiens), sequence (P33261 whole entry, looked up): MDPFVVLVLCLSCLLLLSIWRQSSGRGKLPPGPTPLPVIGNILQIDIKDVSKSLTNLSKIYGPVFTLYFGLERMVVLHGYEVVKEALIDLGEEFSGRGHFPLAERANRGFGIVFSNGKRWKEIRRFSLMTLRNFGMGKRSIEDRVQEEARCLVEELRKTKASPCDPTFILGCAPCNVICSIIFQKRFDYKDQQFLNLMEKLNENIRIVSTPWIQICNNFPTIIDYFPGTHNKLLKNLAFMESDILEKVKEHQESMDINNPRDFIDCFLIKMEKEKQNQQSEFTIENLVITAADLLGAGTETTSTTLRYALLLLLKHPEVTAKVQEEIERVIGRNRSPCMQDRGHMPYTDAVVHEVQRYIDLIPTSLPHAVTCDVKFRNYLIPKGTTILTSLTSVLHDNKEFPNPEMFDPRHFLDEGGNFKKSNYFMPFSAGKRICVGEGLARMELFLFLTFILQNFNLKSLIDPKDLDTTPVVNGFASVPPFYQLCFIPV

This assay has as its target Cytochrome P450 2C19 (Homo sapiens) (UniProt P33261). As to the kind of experiment: Cytochrome panel assay with activity outcomes. Conditions: recombinant CYP, pro-luciferin dealkylation, luminescence, p450-cyp2c19; series mostly up to 57.1 µM; activity, negative = inhibition: at the top concentration.
Regarding `O=C(Nc1ccc2c(c1)OCCO2)C1CCN(C(=O)c2ccccc2)CC1`, the AC50 was 22400 nM (active).

Regarding `C[C@]1(O)CC[C@H]2[C@H]3CC=C4N5CCN=C5CC[C@@]4(C)[C@H]3CC[C@@]21C`, the activity, negative = inhibition was 14.3% [at 11.4 µM].

In the case of `O=c1[nH][nH]c(C(F)(F)F)c1C=Nc1ccccc1Cl`, the “activity, negative = inhibition” value is -12.3%.

With `Cc1ccc(N=Nc2c(N)[nH]n3c(=O)c4c(nc23)CCCC4)cc1`, the AC50 was 25100 nM (active).

For the compound `CCS(=O)(=O)N1CCC(C(=O)NCC2CCCO2)CC1` (centres undefined), the “activity, negative = inhibition” value is -8.97%.

Regarding `COc1cc(NC(=O)c2ccccc2)c(OC)cc1NC(=O)CN1CCN(c2ccccn2)CC1`, the half-maximal activity concentration (AC50) was 17800 nM (active).

With `Cc1cnc(CNc2cc(-c3cccnc3)ncn2)cn1`, the “activity, negative = inhibition” value is -6.34%.

For the compound `COc1ccc(-c2nc3cnc(N(C)C)nc3n(CCc3ccccc3)c2=O)cc1`, the “activity, negative = inhibition” value is -21.6%.

On to `COC(=O)Cc1cc(=O)n2[nH]c(C)c(-c3ccccc3)c2n1`, for which the “activity, negative = inhibition” value is -19%.

With `O=C(O)c1ccc(Sc2nnnn2-c2ccccc2)c([N+](=O)[O-])c1`, the “activity, negative = inhibition” value was -3.77%.

On to `COc1ccccc1NC(=O)Cn1cncc1-c1ccc([N+](=O)[O-])cc1`, for which the “activity, negative = inhibition” value was -18.7%.

Turning to `COc1ccc(-n2c(-c3ccccc3)nc(=S)c3c2CCCC3)cc1`, the “activity, negative = inhibition” value is -14.5%.

As to `Nc1nc(Sc2ccc([N+](=O)[O-])c3nonc23)c2[nH]cnc2n1`, the AC50 is 1580 nM (active).

For the compound `COc1ccc(NC(=O)CN2c3cccc4cccc(c34)S2(=O)=O)cc1`, the AC50 is 10000 nM (active).

For `CC1(C)Cc2c(sc3nc(-c4ccccc4)n(N)c(=O)c23)CO1`, the half-maximal activity concentration (AC50) is 25100 nM (active).

As for `Cn1nc(C(F)(F)F)c(C(=O)Nc2ccc(F)cc2F)c1Sc1cccc(C(F)(F)F)c1`, the half-maximal activity concentration (AC50) was 501 nM (active).

Take `OCCCN=C1CCCCC1`: the activity, negative = inhibition was 31.2% [at 11.4 µM].

For `Cc1c(Cl)cccc1NC(=O)CN1CCC(C(O)(c2ccccc2)c2ccccc2)CC1`, the AC50 is 11200 nM (active).

As to `COc1ccccc1-c1nc(N(C)C)c2ccccc2n1`, the “activity, negative = inhibition” value is -17.2%.

For `Cc1[nH]n2c(=O)c3c(nc2c1-c1cccc2ccccc12)CCC3`, the AC50 was 8910 nM (active).

Regarding `C#CCCCO/N=C1/[C@H]2O[C@@H]2[C@@H](O)[C@H]2[C@H]1CCn1c(=O)n([C@@H](CC)c3ccccc3)c(=O)n12`, the activity, negative = inhibition is -6.75% [at 11.4 µM].

As to `O=C(CC(c1ccccc1)c1ccccc1)Nc1ccc2c(c1)OCCO2`, the concentration at half-maximal activity (AC50) is 2820 nM (active).

On to `CC1(C)Oc2cc(N)c([N+](=O)[O-])cc2O1`, for which the AC50 was 10000 nM (active).

As to `CN(C)C(=O)c1ccc(-c2ccc3ncnc(Nc4ccccc4)c3c2)cc1`, the “activity, negative = inhibition” value was 32.7%.

With `Cn1nc(C(F)(F)F)c(C(=O)Nc2ccc(F)cc2F)c1Sc1ccc(C(F)(F)F)cc1`, the concentration at half-maximal activity (AC50) was 631 nM (active).

`C[C@@H](CC(=O)O)[C@@H](N)C(=O)O`: the “activity, negative = inhibition” value was -23%.

As for `O=C(O)c1ccccc1-c1ccccc1C(=O)Nc1ccccc1`, the “activity, negative = inhibition” value is -19.3%.

Turning to `Cc1ccc(NC(=O)c2c(C(F)(F)F)nn(C)c2SCc2cccc(C(F)(F)F)c2)cc1C`, the AC50 is 562 nM (active).

Turning to `COc1ccc(COC(=O)N/N=C2/C[C@@H](O)[C@@H](O)[C@@H]3[C@@H]4C(=O)N(C(C)(C)C)C(=O)[C@H]4CC[C@H]23)cc1`, the activity, negative = inhibition was 9.85% [at 11.4 µM].

With `COc1ccc(OC)c(C2C3=C(COC3=O)Nc3cc4c(cc32)OCO4)c1` (centres undefined), the half-maximal activity concentration (AC50) is 1120 nM (active).

With `CC1(C)C(=O)N(CCN2CCC(C(=O)c3ccc(F)cc3)CC2)c2ccccc21`, the “activity, negative = inhibition” value was -18.1%.

Turning to `O=C(CN1CCN(CC(=O)Nc2ccccc2Cl)CC1)Nc1ccc2c(c1)OCCO2`, the half-maximal activity concentration (AC50) was 891 nM (active).

On to `CN(C)CCCc1c2ccccc2nc2ccc(Cl)cc12`, for which the activity, negative = inhibition is 7.79% [at 11.4 µM].

As to `CCOc1cc(/C=C2/NC(=O)N(CC(=O)Nc3cccc(C)c3)C2=O)ccc1OC`, the AC50 entry is “inactive”.

For the compound `C(=Nc1cnc2ccccc2c1)c1ccc2ccccc2n1`, the “activity, negative = inhibition” value is 34% [at 11.4 µM].

Turning to `Nc1nc(SCc2ccccc2[N+](=O)[O-])c2[nH]cnc2n1`, the AC50 is 1000 nM (active).

For `CCN1C(=O)[C@H]2[C@H]3[C@H](O)[C@H](O)C/C(=N/O[C@@H](C)c4cc(-c5c(C)cc(C)cc5C)no4)[C@@H]3CC[C@@H]2C1=O`, the activity, negative = inhibition is -26.1% [at 11.4 µM].

For `Nc1nc(SCCc2ccccc2)c2[nH]cnc2n1`, the AC50 is 631 nM (active).

Consider `O=C(OCc1nc2ccccc2[nH]1)C12CC3CC(CC(C3)C1)C2`, for which the concentration at half-maximal activity (AC50) was 2510 nM (active).

Regarding `N#Cc1cccc(NC(=O)N2CCC3(CC2)CCN(C(=O)c2cccc(F)c2)CC3)c1`, the “activity, negative = inhibition” value was -25.9%.

With `Nc1nc(SC/C=C\c2ccccc2)c2[nH]cnc2n1`, the half-maximal activity concentration (AC50) was 1580 nM (active).

For `COCC(=O)Nc1c(I)c(C(=O)NC[C@@H](O)CO)c(I)c(C(=O)N(C)C[C@@H](O)CO)c1I`, the activity, negative = inhibition was -21.5% [at 25.6 µM].

As to `COc1ccccc1NC(=O)CN1CCN(CC(=O)Nc2ccc(OCc3ccccc3)cc2)CC1`, the AC50 is 631 nM (active).

For `Cc1ccc(-c2[nH]n3c(=O)c4c(nc3c2C)CCCC4)cc1`, the half-maximal activity concentration (AC50) is 3980 nM (active).

With `CC(C)c1ccc(N=c2c([N+](=O)[O-])nn(-c3ccc4c(c3)OCCO4)n2O)cc1`, the concentration at half-maximal activity (AC50) was 11200 nM (active).

Regarding `CCCCOc1ccc(CN2CCC(O)CC2)cc1`, the “activity, negative = inhibition” value was 6.74%.

Turning to `CCOCC(=O)Nc1cc(C(=O)Nc2cccc(C)c2C)ccc1Cl`, the “activity, negative = inhibition” value is -20.5%.

In the case of `Cc1ccc(NC(=O)c2sccc2SCc2cccc(C(F)(F)F)c2)cc1`, the concentration at half-maximal activity (AC50) is 631 nM (active).

For the compound `C[C@@H]1CC[C@H]2C(=O)N3[C@@H](CC[C@@H](C)[C@@H]3c3ccc(Br)cc3)C(=O)N2[C@@H]1c1ccc(Br)cc1`, the activity, negative = inhibition is -27.6% [at 11.4 µM].
